# Test results: PubChem BioAssay (Tox21)
# Inconclusive results are not listed. Unmarked numbers belong to inactive results. The call rests on the fitted dose curve.
# Target: Vitamin D3 receptor (Homo sapiens) (UniProt P11473)
# Experiment: qHTS assay to identify small molecule agonists of the vitamin D receptor (VDR) signaling pathway (AID 743222)
# Details: HEK293T VDR-UAS-bla, beta-lactamase FRET ratio, 16 h; series mostly up to 63.5 µM; activation: at the top concentration
# Text: National Center for Advancing Translational Sciences [NCATS]
# NIH Chemical Genomics Center [NCGC]
# U.S. Environmental Protection Agency [EPA]
# National Institutes of Environmental Health Sciences [NIEHS]
# National Toxicology Program [NTP]
# U.S. Food and Drug Administration [FDA]
# The vitamin D receptor (VDR), a member of nuclear hormone receptor superfamily, plays a critical role in calcium homeostasis and bone metabolism. It is also involved in cell differentiation and growth, and thrombogenicity.
# Tox21 Assay Protocol Summary:
# VDR-bla cells were dispensed at 2,000 cells/6 uL/well into black wall/clear-bottom 1536-well plates using a Multidrop Combi (Thermo Fisher Scientific, Waltham, MA) dispenser. After the assay plates were incubated at a 37C and 5% CO2 for 4 h, 23 nL of compounds dissolved in DMSO, positive controls or DMSO only was transferred to the assay plate by a Pintool station (Kalypsys, San Diego, CA). The plates were incubated at 37C and 5% CO2 for 16 h. After 1 uL of LiveBLAzerTM B/G FRET substrate was added using a Bioraptr Flying Reagent Dispenser (FRD) workstation (Beckman Coulter, Indianapolis, IN, USA), the plates were incubated at room temperature for 2 h, and fluorescence intensity was measured by an Envision plate reader (PerkinElmer, Shelton, CT).
# On the % scale 0 is the no-effect control and ±100 the full control effect.
# Sequence of Vitamin D3 receptor (Homo sapiens) (P11473 whole entry, looked up): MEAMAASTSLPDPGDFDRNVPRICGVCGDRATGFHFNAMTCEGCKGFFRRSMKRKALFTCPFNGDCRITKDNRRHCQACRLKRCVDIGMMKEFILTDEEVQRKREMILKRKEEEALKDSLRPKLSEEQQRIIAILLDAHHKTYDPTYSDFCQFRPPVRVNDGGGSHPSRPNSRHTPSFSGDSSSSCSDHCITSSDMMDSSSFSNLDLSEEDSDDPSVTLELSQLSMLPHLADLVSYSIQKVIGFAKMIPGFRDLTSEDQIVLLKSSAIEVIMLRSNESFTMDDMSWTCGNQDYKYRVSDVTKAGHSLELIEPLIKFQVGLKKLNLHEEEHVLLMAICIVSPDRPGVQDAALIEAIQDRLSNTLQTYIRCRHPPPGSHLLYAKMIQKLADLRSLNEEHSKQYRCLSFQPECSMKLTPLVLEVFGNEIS
row,Structure (SMILES),activation
1,C=C(C)[C@@H]1CC=C(C=O)CC1,-4.72%
2,COc1cc(OC)nc(NC(=O)NS(=O)(=O)c2ncccc2OCC(F)(F)F)n1,5.43%
3,O=S(=O)(O)C(F)(F)C(F)(F)C(F)(F)C(F)(F)C(F)(F)C(F)(F)F,4.71%
4,O=C(Oc1ccc(Br)cc1)N1CCN2CCC1CC2,4.18%
5,C[C@@H]1CN(C2CCC(C#N)(c3ccc(F)cc3)CC2)CC[C@]1(C(=O)O)c1ccccc1 (stereo not given in full),6.01%
6,O=CNC(N1CCN(C(NC=O)C(Cl)(Cl)Cl)CC1)C(Cl)(Cl)Cl (stereo not given),-7.21%
7,N#CCCC#N,8.2%
8,CCC1(c2ccccc2)C(=O)NC(=O)NC1=O,0.517% [at 81.1 µM]
9,CCCCC(=O)Cl,0.0575% [at 81.1 µM]
10,CCCSC(=O)Cl,-2.01% [at 81.1 µM]
11,CCc1cc2c(s1)-n1c(C)nnc1CN=C2c1ccccc1Cl,-11.7%
12,CCOP(=O)(OCC)OP(=O)(OCC)OCC,3.15%
13,COC(=O)c1ccccc1S(=O)(=O)NC(=O)Nc1nc(C)cc(C)n1,-0.464%
14,CC1CN1P(=O)(N1CC1C)N1CC1C (stereo not given),0.698%
15,CCCCOC(=O)c1ccccc1N,0.69% [at 81.1 µM]
16,CCNc1nc(NC(C)C)nc(OC)n1,7.33%
17,CNC(=O)Oc1c(C(C)(C)C)cc(C)cc1C(C)(C)C,-6.15%
18,OC(Cn1cncn1)(c1ccc(F)cc1)c1ccccc1F (stereo not given),-14.1%
19,CCOc1nc(C(Cl)(Cl)Cl)ns1,0.499%
20,O=C1CN2CCOC2(c2ccccc2Cl)c2cc(Cl)ccc2N1 (stereo not given),-11.7%

row,Structure (SMILES),activation
1,ClCC(Cl)(Cl)Cl,2.58% [at 81.1 µM]
2,CCOC(=O)C1(c2ccccc2)CCN(CCc2ccc(N)cc2)CC1,-18.1%
3,Cc1ncsc1CCCl,-0.422%
4,COc1ccc2c(c1OC)CN1CCc3cc4c(cc3C1C2)OCO4 (stereo not given),3.96%
5,CNC(=O)O/N=C(\C)SC,2.8%
6,CN1C(=S)CN=C(c2ccccc2)c2cc(Cl)ccc21,2.48%
7,NC(=O)c1cc([N+](=O)[O-])cc([N+](=O)[O-])c1,4.56%
8,O=C1CN=C(c2ccccc2)c2cc([N+](=O)[O-])ccc2N1,0.295%
9,BrCCCCCCBr,0.524%
10,ClCCOCOCCCl,2.4% [at 81.1 µM]
11,CC1CCC(=O)O1 (stereo not given),5.21%
12,Cc1ncc2n1-c1ccc(Cl)cc1C(c1ccccc1F)=NC2,3.02%
13,CNC(=O)N(C)c1nc2ccccc2s1,-8.85%
14,ClC(Cl)Br,-2.43% [at 81.1 µM]
15,O=C1OC(=O)C2C1C1(Cl)C(Cl)=C(Cl)C2(Cl)C1(Cl)Cl (stereo not given),1.61% [at 81.1 µM]
16,C#C[C@]1(O)C=C[C@H]2[C@@H]3CCC4=CC(=O)CC[C@@H]4[C@H]3CC[C@@]21CC,-8.35%
17,O=c1oc2ccccc2c(O)c1C1CCCc2ccccc21 (stereo not given),-6.61%
18,COP(=S)(OC)Oc1c(Cl)cc(C)cc1Cl,3.5%
19,CC(=O)[C@H]1CC[C@H]2[C@@H]3CC[C@H]4C[C@H](O)CC[C@]4(C)[C@H]3C(=O)C[C@]12C,-9.54%
20,CC(CC(C#N)(c1ccccc1)c1ccccc1)N(C)C (stereo not given),-3.75% [at 81.1 µM]
